Assay results taken from PubChem BioAssay AID651725 (National Center for Advancing Translational Sciences (NCATS), 2012).
About 2,000 (0.56%) of roughly 360,000 compounds were called active. About 2% were inconclusive and are not listed. The full list was thinned out, with actives kept by preference. Values without a mark were called inactive. No stated cut-off is given here; in the data, active means activity change below about -65%; inconclusive means mostly about -30% to -63%; inactive means weaker than that.

Target: Homeobox protein SIX1 (Homo sapiens) + Protein phosphatase EYA2 (Homo sapiens) (UniProt Q15475+O00167)
Sequence (O00167 whole entry, looked up): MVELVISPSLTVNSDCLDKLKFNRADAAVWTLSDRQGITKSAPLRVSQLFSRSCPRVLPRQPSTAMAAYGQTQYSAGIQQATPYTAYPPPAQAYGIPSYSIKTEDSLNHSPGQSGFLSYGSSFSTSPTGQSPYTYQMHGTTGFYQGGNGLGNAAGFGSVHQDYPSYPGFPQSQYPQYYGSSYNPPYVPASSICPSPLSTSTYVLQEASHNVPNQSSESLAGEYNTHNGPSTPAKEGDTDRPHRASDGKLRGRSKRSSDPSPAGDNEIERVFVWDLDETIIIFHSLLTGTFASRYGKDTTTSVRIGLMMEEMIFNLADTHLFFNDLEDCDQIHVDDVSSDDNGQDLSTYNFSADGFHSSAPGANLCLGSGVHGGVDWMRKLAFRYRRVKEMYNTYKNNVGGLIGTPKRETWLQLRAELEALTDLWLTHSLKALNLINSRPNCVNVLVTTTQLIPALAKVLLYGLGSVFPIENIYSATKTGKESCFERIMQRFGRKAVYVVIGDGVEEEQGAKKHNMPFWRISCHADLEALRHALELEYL
Sequence (Q15475 whole entry, looked up): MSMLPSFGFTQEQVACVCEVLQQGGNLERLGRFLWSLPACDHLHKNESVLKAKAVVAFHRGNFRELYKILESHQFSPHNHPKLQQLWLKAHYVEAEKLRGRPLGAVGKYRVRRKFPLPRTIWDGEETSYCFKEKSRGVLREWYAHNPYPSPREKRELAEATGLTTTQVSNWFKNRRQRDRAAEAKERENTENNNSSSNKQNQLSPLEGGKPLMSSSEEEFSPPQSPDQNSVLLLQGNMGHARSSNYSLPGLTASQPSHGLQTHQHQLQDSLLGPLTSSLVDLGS
Assay: qHTS Assay for Inhibitors of the Six1/Eya2 Interaction
Settings: AlphaScreen GST-Six1/His-Eya2 binding, biochemical; active compounds read low
Outline: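 Six1/Eya2 binding was read as AlphaScreen signal after compounds were pinned into GST-Six1 plus His-tagged Eya2 (5X stock 250/500 nM) in pH 8.0 Tris/NaCl/TCEP buffer, beads added, then incubated 1 h, 37 C, dark.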
On the % scale 0 is the no-effect control and ±100 the full control effect.

Going from `O=C(C(=O)N1CCN(c2ccccc2)CC1)c1ccc2c(c1)OCO2` to `CC1(C(=O)Nc2ccc3c(c2)OCCO3)CSCC(=O)N1CCOc1ccccc1` (centres undefined), the activity change falls from 9.9% to -5.39%.

Going from `CCOc1ccc(C(CCc2ccccc2)NC(=O)c2ccc(OC)c(OC)c2)cc1OCC` (centres undefined) to `O=C(NCCc1ccco1)c1nn(Cc2ccccc2)c(=O)c2ccccc12`, the activity change rises from -5.59% to -4.25%.

Going from `C=CCn1c(COc2cccc3cccnc23)nnc1SCC(=O)OC` to `Cc1c(NC(=O)CSc2nnc(-c3cccnc3)n2N)c(=O)n(-c2ccccc2)n1C`, the activity change rises from 0.499% to 10.2%.

First: Cc1cc(C)n2c(Nc3c(C)cccc3C)c(CCc3ccccc3)nc2n1
Second: Cc1c(NC(=O)CSc2nnnn2-c2ccc(C(=O)O)cc2)c(=O)n(-c2ccccc2)n1C
The activity change of the first is lower: -0.972% for the first, 5.09% for the second.

Going from `O=C(NCc1ccccn1)c1cnc2sccn2c1=O` to `O=[N+]([O-])c1cccc(S(=O)(=O)NCc2ccccn2)c1`, the activity change falls from -1.07% to -5.71%.

First: COc1cc(/C=C/CO)cc(OC)c1O[C@@H]1O[C@H](CO)[C@@H](O)[C@H](O)[C@H]1O
Second: COc1cc(/C=N/NC(=S)Nc2cccnc2)cc(OC)c1O
The activity change of the first is higher: 5% for the first, 0% for the second.

First: CC1(C(=O)NCc2ccccc2)CSCC(=O)N1CCCn1ccnc1 (centres undefined)
Second: O=C1CCN(CCCc2ccccc2)CCN1CCO
The activity change of the first is higher: -4.73% for the first, -23.5% for the second.

Compared with `Cc1cc(F)ccc1S(=O)(=O)N1CCCOC1CNC(=O)C(=O)NCCC1=CCCCC1` (centres undefined), `O=C(NCCCc1ccccc1)C(=O)NCC1OCCN1S(=O)(=O)c1ccccc1` (centres undefined) is lower in activity change: 6.61% for the first, 5.49% for the second.

Going from `COc1ccc(NC(=O)C(c2ccncc2)n2c(=O)c(-c3cc4ccccc4[nH]3)nc3ccccc32)cc1` (centres undefined) to `O=C(NC1CCCCC1)C(c1cc2ccccc2o1)n1c(=O)c(-c2ccco2)nc2ccccc21` (centres undefined), the activity change falls from 18.4% to 6.65%.

Compared with `O=C(Nc1ccc(Br)cc1)c1cc(S(=O)(=O)Nc2ccccn2)ccc1Cl`, `CCN(CC)c1ccc(NC(=O)c2ccc(Cl)nc2)cc1` is lower in activity change: -3.31% for the first, -10.4% for the second.

Compared with `CCN(CC)CCn1c(/N=C/c2cc(Br)ccc2O)nc2ccccc21`, `O=C(OCN1C(=O)c2ccccc2C1=O)/C(=C\c1ccco1)NC(=O)c1ccccc1` is lower in activity change: 4.55% for the first, -1.79% for the second.

Going from `CCOC(=O)[C@]12CCC=C1N(Cc1ccco1)C(=O)[C@H](CC(=O)N1CCSCC1)C2` to `COC(=O)[C@]12CCCCC=C1N(Cc1ccco1)C(=O)[C@H](CC(=O)NCC1CCCCC1)C2`, the activity change falls from 13% to 4.18%.

Compared with `CO[C@@H]1CN(C)C(=O)c2cc(NC(=O)C3CC3)ccc2OC[C@H](C)N(C(=O)CN2CCOCC2)C[C@@H]1C`, `CCOC(CNC(=O)C1CCN(S(=O)(=O)c2ccc3nc4c(c(C(=O)O)c3c2)CC(C)CC4)CC1)OCC` (centres undefined) is lower in activity change: -0.378% for the first, -16.3% for the second.

First: NCCCCCC(=O)N/N=C/c1ccc2nccnc2c1
Second: O=C(CCC(=O)N/N=C/c1ccc(Br)o1)N/N=C/c1ccc(Br)o1
The activity change of the first is higher: 4.58% for the first, 0.575% for the second.

Compared with `O=[N+]([O-])c1ccc(N/N=C2/CCCCC2c2ccccn2)c([N+](=O)[O-])c1` (centres undefined), `O=C(NC1CCCC1)C1c2ccccc2OCC(=O)N1CC(F)(F)F` (centres undefined) is higher in activity change: -4.9% for the first, -3% for the second.

First: O=C1OCCOC2CCCc3oc(-c4ccccc4)c1c32 (centres undefined)
Second: CN(Cc1ccccc1)C(=O)[C@@H]1CCCN1C(=O)[C@@H]1CCCN1C(=O)c1c(F)cccc1F
The activity change of the first is lower: -10.5% for the first, 7.39% for the second.

Compared with `CC(=O)N1c2ccc(S(=O)(=O)N3CCC(C(=O)NCc4ccc(F)cc4)CC3)cc2CC1C` (centres undefined), `CC(=O)C[C@@H]1OC[C@H](CO)N1S(=O)(=O)c1ccc(C)cc1` is higher in activity change: -0.504% for the first, 7.41% for the second.

First: CCCNC(=O)C[C@@H]1CC[C@@H]2[C@H](COC[C@H](O)CN2C(=O)c2cc(Cl)cc(Cl)c2)O1
Second: CCOC(=O)[C@]12CCC=C1N(CCC1=CCCCC1)C(=O)[C@H](CC(=O)NCc1ccc(C)o1)C2
The activity change of the first is higher: 9.3% for the first, -7.25% for the second.

Going from `COc1ccc(NC(=O)C/C(C)=N/NC(=O)c2cnccn2)cc1Cl` to `S=C(Nc1cccnc1)Nc1ccccn1`, the activity change rises from -8.49% to 6.86%.

Going from `O=C1CN(C(=O)c2ccccc2F)C(c2ccc(F)cc2)c2cc(F)ccc2N1` (centres undefined) to `O=S1(=O)CC(N2CCN(Cc3ccccc3F)CC2)CN1Cc1cn(Cc2cccc(C(F)(F)F)c2)nn1` (centres undefined), the activity change falls from 10.1% to 1.67%.

Compared with `CCOC(=O)[C@]12CCCC=C1N(CCC1=CCCCC1)C(=O)[C@H](CC(=O)NCCCOC)C2`, `COC(=O)[C@@]12C[C@@H](CC(=O)NCCCCc3ccccc3)C(=O)N(Cc3ccccc3)C1=CCC(C)(C)C2` is lower in activity change: -3.1% for the first, -3.62% for the second.

Going from `Cc1cc(C)c(S(=O)(=O)N(C)CC(=O)NCC2CCCO2)c(C)c1` (centres undefined) to `CCOC(=O)c1cc2cc(OC)ccc2n1C1CCN(C)CC1`, the activity change falls from 3.65% to 1.46%.

Going from `Cc1ccc(Nc2ncnc3c2cnn3C)c(C)c1` to `CC(C)Sc1ncnc2c1cnn2-c1ccccc1`, the activity change rises from 8.85% to 16.7%.

First: Cc1[nH]c2ccccc2c1C(=O)c1cc([C@H](NC(=O)OC(C)(C)C)C(C)C)sc1N
Second: CN(Cc1cn(Cc2ccc(C(F)(F)F)cc2)nn1)C1CN(Cc2cn(Cc3ccc(C(F)(F)F)cc3)nn2)S(=O)(=O)C1 (centres undefined)
The activity change of the first is lower: -28% for the first, 3.81% for the second.

With `CCCCC(=O)NC(c1ccc(OC)c(OC)c1)c1ccc2cccnc2c1O` (centres undefined) the activity change was -90.3% (active).
In the case of `O=C(NCCCn1ccnc1)C(=O)NCC1OCCN1S(=O)(=O)c1cc(F)ccc1F` (centres undefined), the activity change was -72.2% (active).
For `Oc1ccc(Br)cc1/C=N/Nc1ccccn1`, the activity change was -77.2% (active).
With `O=C(CCCO)N/N=C/c1cc(Br)ccc1O` the activity change was -68.6% (active).
For `O=[N+]([O-])c1ccc2nc(-c3ccccn3)[nH]c2c1`, the activity change was -72.6% (active).
For `Cc1ccc(CNC(=O)C2CCN(S(=O)(=O)c3ccc4nc5c(c(C(=O)O)c4c3)CC(C)CC5)CC2)cc1` (centres undefined), the activity change was -65.1% (active).
For `CCN(CC)c1ccc(/C=N/NC(=O)c2cnccn2)c(O)c1`, the activity change was -91.7% (active).
`Cc1ccc(-n2ncc3c(Nc4cccc(C(=O)O)c4)ncnc32)cc1` was tested, and the activity change was -66.4% (active).
In the case of `Cc1c(NC(=O)CSc2cccc3cccnc23)c(=O)n(-c2ccccc2)n1C`, the activity change was -90.9% (active).
In the case of `S=C(NN=Cc1ccccn1)Nc1ccccn1`, the activity change was -91.9% (active).
In the case of `O=c1nc2s/c(=C\c3ccco3)c(=O)n2nc1Cc1ccccc1`, the activity change was -82.8% (active).
